Source: PubChem BioAssay
In the library only some 0.69% were active in any assay of this set; here they are far more common.
Redox H2O2 prof – compounds producing H2O2 with reducing agent – biochemical, NIH compound library profiling, artefact control for MLSCN library redox annotation, primary screen. DTT-dependent redox cycling H2O2, phenol red/HRP absorbance; 100% = 100 µM peroxide control, 0% = buffer. AID 878. activation, % at 10 µM. 200,000 tested, 0.03% active;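 active means activation of at least 50% relative to the plate's high and low controls in the primary single-dose screen; inactive means activation below 50%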;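 further: compound incubated with DTT at 0.8 mM final as the reducing agent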
PERK inh – inhibitors of human PERK kinase. Q9NZJ5. CHO PERK-DD fusion, SEAP luminescence translation reporter. inhibition, % at 5.6 µM. 220,000 tested, 0.17% active;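 active means inhibition above the mean inhibition of all tested compounds plus 3 SD, set separately per screening campaign, cut at about 2.9% in these data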;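 further: PERK kinase domain activated by AP20187 dimerizer at 100 nM; 0% = DMSO with dimerizer and 100% = rapamycin at 8.4 µM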
SUMO HTRF inh – blocks human SUMOylation mediated by UBC9. P63279. HTRF SUMOylation assay, SAE1/SAE2 + UBC9, in vitro. inhibition, % at 35 µM. 290,000 tested, 0.36% active. AID 2006; in the data active means inhibition above about 50%, passing the limit was not always enough
p97 inhibitor – inhibitors of human p97 ATPase | 220,000 tested, 0.42% active | recombinant p97 ATPase, Kinase-Glo ATP luminescence, 3 h | P55072 | AID 1481 | inhibition, % at 8 µM; in the data active means inhibition above about 15%;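 further: 0% = DMSO vehicle and 100% = wells lacking enzyme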
* hit, by the source's call; ? = inconclusive; · = no result given.

SMILES	Redox H2O2 prof	PERK inh	SUMO HTRF inh	p97 inhibitor
Cc1cc(C)c(C)c(S(=O)(=O)N2CCN(c3ncnc4sc(C)c(C)c34)CC2)c1C	·	·	-26	·
O=C(CSc1nc2nc(-c3cccs3)cc(C(F)(F)F)c2c(=O)[nH]1)Nc1ccc(F)c(F)c1	-1	0	56*	3
COc1ccccc1CN(Cc1nc2ccccc2c(=O)[nH]1)C(=O)Nc1cccc(C)c1	0	-1	-5	0
COCCNC(=O)c1c[nH]n2c(=O)cc(C3CCN(C(=O)OC(C)(C)C)CC3)nc12	0	3.8*	1	4
CC(=O)c1[nH]c(C)c(C(C)=O)c1C	0	0	12	-1
O=S(=O)(O)c1cccc2c(N=Nc3ccc(O)c4ncccc34)cccc12	·	·	90*	·
Cc1ccc(S(=O)(=O)NCC(=O)NCC(=O)N2CCN(c3ncccn3)CC2)cc1C	·	-1	-6	-2
Cc1ccc(-c2cc(C(=O)N/N=C/c3ccco3)n[nH]2)s1	1	1	63*	-3
CCC1CCCCN1C(=O)CCNC(=O)Cn1cnc2ccccc2c1=O (stereo not given)	·	·	4	·
CCCCc1ccc(NC(=O)Nc2cc(C)nn2C)cc1	·	·	-13	·
Cc1ccccc1C(=O)NC(=S)Nc1ccccc1C(=O)O	0	2	0	3
COc1ccc(Nc2nc(C)nc3sc4c(c23)CCC4)cc1O	0	1	0	6
Cc1ccc(CC(=O)Nc2nccs2)cc1C	·	·	-8	·
Cc1ccc(-n2ncc3c2CCCC3NC(=O)CCc2cnccn2)cc1C (stereo not given)	·	·	0	·
O=C(COC(=O)c1ccc2c(c1Cl)C(=O)c1ccccc1C2=O)NC1CCCCC1	1	0	24	9
CC(C)=C1C(=O)NN(c2ccc(F)c(Cl)c2)C1=O	2	2	23	20*
CCCCOc1ccc(/C=C/C(=O)Nc2ccc(C(N)=O)cc2)cc1	1	1	51*	7
O=C1/C(=C/c2ccc(F)cc2)SC(=S)N1Nc1ncc(C(F)(F)F)cc1Cl	1	1	9	19*
C=CCNC(=S)Nc1cccc2ccccc12	3	3.0*	-8	7
CCN1CCN(C(C)C(=O)NC2CCCCC2)CC1 (stereo not given)	·	2	-1	5
N#Cc1c(N)n(CCCN2CCOCC2)c2nc3ccccc3nc12	2	-1	31	5
CN(C)c1cccc2c(S(=O)(=O)N3CCCC3)cccc12	·	·	51*	·
Cc1nc2ccc(-c3nc4cc(N)ccc4o3)cc2[nH]1	1	0	53*	-2
CCCCN(CC)CCNC(=O)CN(C)S(=O)(=O)c1ccc2c(c1)c(=O)n(C)c(=O)n2C	-1	1	4	15*
COc1ccc(NC(=O)C2C(c3ccccc3)C2(Cl)Cl)cc1 (stereo not given)	·	0	-11	8
SMILES	Redox H2O2 prof	PERK inh	SUMO HTRF inh	p97 inhibitor
O=C1c2ccccc2C(=O)N1c1cccc2cccnc12	1	1	74*	5
Cc1ccccc1-c1cc2c(nn1)-c1ccccc1C2=O	0	0	88*	4
CCn1nc(C)cc1C(=O)N(C)C1CCCN(Cc2ccccc2F)C1 (stereo not given)	·	·	2	·
Cc1cc2cccc(C)c2nc1SCC(=O)NNC(=O)c1ccco1	0	0	2	3
CN1C=C(C(F)(F)F)C=C/C1=C(\C#N)c1nnc2n1CCCCC2	2	3.1*	7	5
Cc1c(C(c2cccc([N+](=O)[O-])c2O)c2c(C)n(C)n(-c3ccccc3)c2=O)c(=O)n(-c2ccccc2)n1C	1	0	-4	-2
COc1cccc(CN(CC2CCCO2)S(=O)(=O)c2ccc(S(=O)(=O)N(C)C)cc2)c1 (stereo not given)	0	-1	17	15*
Brc1ccc2c(c1)CN1CCCC1=N2	·	·	6	·
Cc1ccc(N=C2NC(=O)/C(=C/c3cccn3C)S2)c(C)c1	·	-2	8	-1
CCOc1ccc(C2C=C(c3ccccc3)Nc3ncnn32)cc1 (stereo not given)	0	0	52*	-2
CCN(CC)Cc1c(O)ccc2c(=O)c(Oc3ccccc3OC)coc12	2	1	52*	2
CCc1ccc2nc(NC(=O)Cn3cnc4ccccc4c3=O)sc2c1	0	0	50*	0
CC1=C(C#N)C(=O)N(C2CCS(=O)(=O)C2)C(=O)/C1=C\c1ccc(C)o1 (stereo not given)	·	0	61*	11
CCOc1ccc(C(=O)N/N=C/c2ccc(-c3ccc(S(=O)(=O)Nc4ncccn4)cc3)o2)cc1	-1	1	21	4
Cc1ccc2cc(/C=N/Nc3nc4ccccc4[nH]3)c(Cl)nc2c1	1	3.4*	-87	2
Cc1ccc(/C=C2\SC(=S)N(/N=C/c3cc([N+](=O)[O-])ccc3O)C2=O)o1	0	1	·	21*
CC1=C(C(=O)Nc2ccccc2)C(c2ccc(C)o2)n2c(s/c(=C\c3ccco3)c2=O)=N1 (stereo not given)	0	0	72*	3
COc1ccc(N=C2NC(=O)/C(=C\C=C\c3ccco3)S2)cc1	-2	1	85*	6
Cc1cc(C)nc(SCc2ccc(C(=O)O)o2)n1	-1	3.1*	-2	6
Cc1cccc(C)c1N(CC(=O)N1CCCC1)S(C)(=O)=O	·	·	4	·
N#Cc1c(N)n(CCNC(=O)c2ccccc2)c2nc3ccccc3nc12	1	0	102	3
CC(=O)N1CC=C2C(C#N)=C(N)C(C#N)(C#N)[C@H](c3ccoc3)[C@H]2C1	0	0	15	2
COc1ccc(NS(=O)(=O)c2ccc(O)c(NC(=O)c3cc4c(C)nn(-c5ccc(F)cc5)c4s3)c2)cc1	0	0	82*	5
N/C(=N\OC(=O)COc1ccc(Cl)cc1Cl)c1ccncc1	0	-1	-9	-9
CCOC(=O)c1cn(-c2nc(-c3ccc(Cl)cc3)cs2)c2c(F)c(N3CC(C)OC(C)C3)c(F)cc2c1=O (stereo not given)	-8	3.2*	-2	1
SMILES	Redox H2O2 prof	PERK inh	SUMO HTRF inh	p97 inhibitor
NC(=O)CC(NC(=O)Cc1cccc2ccccc12)c1ccc(NC2CCCCCC2)c([N+](=O)[O-])c1 (stereo not given)	·	·	61*	·
CN1CC=C2C(C#N)=C(N)C(C#N)(C#N)[C@H](c3ccoc3)[C@H]2C1	0	0	88*	-6
O=C(N/N=C/c1cc(Cl)cc([N+](=O)[O-])c1O)c1cc(-c2ccccn2)nc2ccccc12	·	0	87*	3
CCCc1cc(=O)[nH]c(SCCOc2ccc(Cl)cc2)n1	-1	2.9*	16	4
Cc1cc(/C=C2/C(=N)N3C(=NC2=O)SN=C3S(C)(=O)=O)c(C)n1-c1ccccc1F	0	3.4*	14	1
CC1CCCN(CCCNS(=O)(=O)c2ccc3c(c2)CCN3C(=O)C2CC2)C1 (stereo not given)	·	·	-6	·
O=C(Nc1ccc(N2CCOCC2)cc1)Nc1ccc2nc(-c3ccco3)c(-c3ccco3)nc2c1	1	-1	?	3
Cc1ccc(/C=N/Nc2nc(N3CCOCC3)nc(N3CCOCC3)n2)o1	-2	1	1	0
CCC(C)C(=O)Nc1nnc(SCC(=O)N2C(C)CCCC2C)s1 (stereo not given)	·	·	9	·
COc1cc([N+](=O)[O-])cc2sc(NC(=O)C(C)(C)C)nc12	0	3.5*	14	2
CCC(CC)c1nn2c(N)c(/C=C3\C=Nc4ccccc43)c(=O)nc2s1	·	0	20	1
Cc1noc(C)c1S(=O)(=O)N1CCN(S(=O)(=O)c2ccccc2C#N)CC1	·	·	3	·
CN(C)c1cccc2c(S(=O)(=O)N3CCOCC3)cccc12	-1	-1	31	-6
C=C(C)Cn1c(=O)c2c(nc3n2CC(C)CN3Cc2ccccc2)n(C)c1=O (stereo not given)	·	·	22	·
O=[N+]([O-])c1ccc(O)c(-c2nc(-c3ccccc3)c(-c3cccs3)[nH]2)c1	10	0	-3	-7
CCOC(=O)c1ccc[n+](C(C)C(=O)c2ccc(-c3ccccc3)cc2)c1 (stereo not given)	0	0	7	4
